# Values joined by “and” are separate entries in the source; they are usually repeats but may differ in a detail not shown here. Equal entries are not always repeated. Inconclusive results are not listed. Entries that show only a call come without a potency. Values without a mark were called inactive. Active and inactive are the calls of the source. Calls come from the whole dose curve; as a rule, active = well fitted cell-killing curve with a large enough effect in the repeat runs; inconclusive = weak or mixed curves, or effect the other way; inactive = flat fitted curve, though single readings scatter.
# Assays:
# [1] = cAMP Responsive Elements (CRE) small molecule antagonists, cell-based qHTS assay: qHTS cell viability counter screen (AID 2060913); note: nearly all actives have a fitted effect of over 40% in size
# Method in brief: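 Steps: cells plated and held 18 hrs at 37 C/5% CO2; compounds and NKH477 (0.25 uM final) added; 3 hrs incubation; reporter substrate read; CellTiter-Glo added to measure cytotoxicity by luminescence.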
# [2] = cAMP Responsive Elements (CRE) small molecule agonists, cell-based qHTS assay: qHTS cell viability counter screen (AID 2060914); note: nearly all actives have a fitted effect of over 50% in size
# Method in brief: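 Cytotoxicity was measured as ATP luminescence (CellTiter-Glo, 30 min at room temperature) in the same wells as the CRE-bla FRET read-out. HEK293T CRE-bla cells had 3 h compound exposure at 37C/5% CO2.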
# Potency is the fitted concentration of half-maximal effect.
Compound,Potency [1],Potency [2],"viability change, negative = cytotoxic [1]","activity change, negative = cytotoxicity [2]"
Clc1ccccc1-c1nc(-c2ccncc2)no1,inactive,inactive,–,–
CC1=CC(=O)CC(C)(C)C1=O,inactive,inactive,–,–
C[C@@H](O)[C@H]1C(=O)N2C(C(=O)O)=C(SCCN=CN)C[C@H]12,inactive,inactive,–,–
O=C(c1ccc(O)cc1)c1ccc(O)cc1O,inactive,inactive,–,–
O=C(O)c1cc(C(=O)O)cc(C(=O)O)c1,inactive,inactive,–,–
Cc1ccc(NC(=O)c2ccc(CN3CCN(C)CC3)cc2)cc1Nc1nccc(-c2cccnc2)n1,inactive,inactive,–,–
Nc1cc(Cl)c(O)c(Cl)c1,inactive,inactive,–,–
O=c1n(CCO)c(=O)n(CCO)c(=O)n1CCO,inactive,inactive,–,–
COc1cc(C(C)=O)ccc1OCCCN1CCC(c2noc3cc(F)ccc23)CC1,inactive,inactive,–,–
CC(=O)Nc1ccc2c(c1)Cc1cc(NC(C)=O)ccc1-2,inactive,inactive,–,–
CCOC(=O)c1ccccc1C(=C1C=C(Br)C(=O)C(Br)=C1)c1cc(Br)c(O)c(Br)c1,inactive,inactive,–,–
CO[C@@]1(NC(=O)Cc2cccs2)C(=O)N2C(C(=O)O)=C(COC(N)=O)CS[C@@H]21,inactive,inactive,–,–
O=C1OC(=O)c2c(Br)c(Br)c(Br)c(Br)c21,inactive,inactive,–,–
CCCCCCCCCCCCCC[P+](CCCC)(CCCC)CCCC,60.8 µM (active) and 28.5 µM (active),60.8 µM (active) and 61.1 µM (active),–,–
CO/N=C(/C(=O)N[C@@H]1C(=O)N2C(C(=O)O)=C(COC(N)=O)CS[C@H]12)c1ccco1,inactive,inactive,–,–
CC(=O)N(c1onc(C)c1C)S(=O)(=O)c1ccc(N)cc1,inactive,inactive,–,–
CC(C)NCC(O)COc1ccc(COCCOC(C)C)cc1 (stereo not given),inactive,inactive,–,–
C[N+]1(C)CCC(=C(c2ccccc2)c2ccccc2)CC1,inactive,inactive,–,–
O=C1c2ccccc2C(=O)C1c1ccc2ccccc2n1,inactive,inactive,–,–
CN1CCN(C2Cc3ccccc3Sc3ccc(Cl)cc32)CC1 (stereo not given),inactive,inactive,–,–
O=P(OC(CCl)CCl)(OC(CCl)CCl)OC(CCl)CCl,inactive,inactive,–,–
CCCCOCCOC(=O)CCCCCCCCC(=O)OCCOCCCC,inactive,inactive,–,–
CCCCCCCCc1ccc(Nc2ccc(CCCCCCCC)cc2)cc1,inactive,inactive,–,–
CC(C)c1cc2c(cc1S(=O)(=O)O)[C@@]1(C)CCC[C@@](C)(C(=O)O)[C@@H]1CC2,inactive,inactive,–,–
CCOCCOCCOCC,inactive,inactive,–,–
CCC(C(=O)OCCN(CC)CC)c1ccccc1 (stereo not given),inactive,inactive,–,–
CC(C)NC(=O)c1ccccc1N,inactive,inactive,–,–

Compound,Potency [1],Potency [2],"viability change, negative = cytotoxic [1]","activity change, negative = cytotoxicity [2]"
C=CC(=C)CCCC(C)(C)OC(C)=O,inactive,inactive,–,–
CC(C)COC(=O)CCCCC(=O)OCC(C)C,inactive,inactive,–,–
CCCCCCCCCCCCCCCCCCCl,–,–,-1.12% [at 8.39 µM],-6.8% [at 8.39 µM]
O=C(NC1CCN(CCc2c[nH]c3ccccc23)CC1)c1ccccc1,inactive,inactive,–,–
O=C1C(c2[nH]c3ccccc3c2O)=Nc2ccccc21,inactive,inactive,–,–
CC(=O)[C@@]1(O)CC[C@H]2[C@@H]3C[C@H](C)C4=CC(=O)CC[C@]4(C)[C@H]3CC[C@@]21C,inactive,inactive,–,–
C=C(C)C1CCC(C)(O)CC1 (stereo not given),inactive,inactive,–,–
CN1CCN(c2cc3c(cc2F)c(=O)c(C(=O)O)cn3-c2ccc(F)cc2)CC1,inactive,inactive,–,–
C=COCCCC,inactive,inactive,–,–
CC(C)=CCC/C(C)=C/COC=O,inactive,inactive,–,–
CCCc1ccc(O)cc1,inactive,inactive,–,–
C#CCN[C@@H]1CCc2ccccc21,inactive,inactive,–,–
Cc1cc(C)cc(N)c1,inactive,inactive,–,–
c1ccc2cc3ccccc3cc2c1,inactive,inactive,–,–
C=CC(OCC)OCC,inactive,inactive,–,–
O=Nc1ccc(Nc2ccccc2)cc1,inactive,inactive,–,–
Brc1ccc(Br)c(Br)c1,inactive,inactive,–,–
Oc1ccccc1-c1nnco1,inactive,inactive,–,–
CCOC(=O)c1ccccc1OC,inactive,inactive,–,–
CCN(Cc1ccncc1)C(=O)C(CO)c1ccccc1 (stereo not given),inactive,inactive,–,–
O=C(O)CC(O)C(=O)O (stereo not given),inactive,inactive,–,–
Nc1ccc(S(=O)(=O)Nc2ccnn2-c2ccccc2)cc1,–,–,5.89% [at 18.9 µM],8.29% [at 18.9 µM]
O=CC1CC=CCC1 (stereo not given),inactive,inactive,–,–
CN(C)/N=N/c1nc[nH]c1C(N)=O,inactive,inactive,–,–
NCC1CCC(C(=O)Oc2ccc(CCC(=O)O)cc2)CC1 (stereo not given),inactive,inactive,–,–
O=C(CCBr)N1CCN(C(=O)CCBr)CC1,inactive,inactive,–,–
C=CC(=O)OCCCCCCCC(C)C,inactive,inactive,–,–

Compound,Potency [1],Potency [2],"viability change, negative = cytotoxic [1]","activity change, negative = cytotoxicity [2]"
Cc1cc(O)ccc1N,inactive,inactive,–,–
CCOC(=O)C(C)(C)Oc1ccc(Cl)cc1,inactive,inactive,–,–
O=C1C(CCS(=O)c2ccccc2)C(=O)N(c2ccccc2)N1c1ccccc1 (stereo not given),inactive,inactive,–,–
O=CNc1ccccc1,inactive,inactive,–,–
Cc1c(-c2ccccc2)oc2c(C(=O)OCCN3CCCCC3)cccc2c1=O,inactive,inactive,–,–
CC(CO)(CO)[N+](=O)[O-],inactive,inactive,–,–
O=C1c2ccccc2C(=O)c2c(O)c(O)cc(O)c21,inactive,inactive,–,–
O=C1OC2(c3ccccc31)c1cc(Br)c(O)c(Br)c1Oc1c2cc(Br)c(O)c1Br,inactive,inactive,–,–
CNC(=O)Oc1ccc2c(c1)[C@]1(C)CCN(C)[C@@H]1N2C,inactive,inactive,–,–
CC(=O)c1ccccc1[N+](=O)[O-],inactive,inactive,–,–
CCOC(N)=O,inactive,inactive,–,–
COc1cc(NC(=O)CC(C)=O)c(OC)cc1Cl,inactive,inactive,–,–
CC(C)CCCC(=O)O,inactive,inactive,–,–
c1ccc(-c2ccc(-c3ccccc3)cc2)cc1,–,–,0.929% [at 18.9 µM],0.504% [at 18.9 µM]
CC[C@H]1CN2CCc3cc(OC)c(OC)cc3[C@@H]2C[C@@H]1C[C@H]1NCCc2cc(OC)c(OC)cc21,inactive,inactive,–,–
Cc1cnc(NS(=O)(=O)c2ccc(N)cc2)nc1,inactive,inactive,–,–
COc1cc(OC)c2ccc(=O)oc2c1,inactive,inactive,–,–
CCCCCCO,inactive,inactive,–,–
O=C(Oc1ccccc1)c1ccccc1O,inactive,inactive,–,–
CC(C)OC(=O)c1ccccc1C(=O)OC(C)C,inactive,inactive,–,–
CCCCCCCCCCOc1cc2c(=O)c(C(=O)OCC)c[nH]c2cc1OCC,–,–,-0.799% [at 8.39 µM],-0.252% [at 8.39 µM]
Cc1cc(Cc2cc(C)cc(C(C)(C)C)c2O)c(O)c(C(C)(C)C)c1,54.8 µM (active) and 40.3 µM (active),34.6 µM (active) and 54.5 µM (active),–,–
O=Cc1ccc(C(=O)O)cc1,inactive,inactive,–,–
O=C(Cl)c1c(Cl)cccc1Cl,inactive,inactive,–,–
CCCCOC(=O)c1ccc(O)cc1,inactive,inactive,–,–
C=CC(=O)OCCCCCC,inactive,inactive,–,–

# Source: PubChem BioAssay (Tox21)
